Data as given in PubChem BioAssay AID720554 (ICCB-Longwood Screening Facility, Harvard Medical School, 2013).
Among all 12,000 compounds or so, about 45 (0.4%) were called active. Cut-off read from the data, not from the text of the source: active = inhibition mostly above about 83% (no sharp cut-off); inactive = mostly below about 52%. What follows is part of a selection rich in actives, with near analogues and random picks from the rest.

What was measured:
[1] = BmaI1 acyl-homoserine lactone synthase inhibition – biochemical, fluorescence intensity, with counterscreen (AID 720554); conditions: BmaI1 enzyme assay, measured here: counterscreen fluorescence % control, concentration not given here
[2] = tested on: acyl-homoserine lactone synthase BmaI1 (Burkholderia mallei ATCC 23344); assay: as above; conditions: BmaI1 enzyme assay, stronger effect = higher value, concentration not given here

Cc1ccccc1CSCc1nc(N)nc(Nc2ccccc2C)n1
inhibition [1]: 4% | inhibition [2]: 7% (inactive)

COc1ccc(COc2ncnc3ccccc23)cc1F
inhibition [1]: 1% | inhibition [2]: 19.5% (inactive)

COc1ccccc1NC(=O)c1ccc(NC(=O)COC(=O)C2CCCO2)cc1 (stereo not drawn)
inhibition [1]: -4.5% | inhibition [2]: -1.5% (inactive)

CC1=C(C(=O)O)N2C(=O)[C@@H](NC(=O)[C@H](N)c3ccccc3)[C@H]2SC1
inhibition [1]: 7.5% | inhibition [2]: -7% (inactive)

Cc1cc(C(=O)CN(Cc2ccco2)S(=O)(=O)/C=C/c2ccccc2)c(C)n1C
inhibition [1]: 0.5% | inhibition [2]: 2.5% (inactive)

CCN(C(=O)C(C)Sc1nc(C)cs1)c1ccccc1 (stereo not drawn)
inhibition [1]: 3.5% | inhibition [2]: 14.5% (inactive)

Cc1ccc(C2=NN(C(=O)CSc3ccc4c(c3)OCCO4)C(c3ccco3)C2)cc1 (stereo not drawn)
inhibition [1]: 0% | inhibition [2]: 7.5% (inactive)

CN(C)C(=O)CN1C(=O)c2ccccc2S1(=O)=O
inhibition [1]: -3% | inhibition [2]: 2% (inactive)

Cc1ccccc1N1C(=O)C=CC1=O
inhibition [1]: 4% | inhibition [2]: 82% (active)

Oc1ccc(/C=N/NC(=S)Nc2ccc(Cl)cc2Cl)c(O)c1O
inhibition [1]: 15.5% | inhibition [2]: 84% (active)

Cc1nnc(SC(C)C(N)=O)n1Cc1ccccc1 (stereo not drawn)
inhibition [1]: -2% | inhibition [2]: 9.5% (inactive)

CCn1c(CCC(=O)Nc2ccc(N3CCOCC3)cc2)nc2cc(S(=O)(=O)N(C)C)ccc21
inhibition [1]: -2.5% | inhibition [2]: 21% (inactive)

O=C(CCSc1ccc(Cl)cc1)Nc1ccccc1
inhibition [1]: 17.5% | inhibition [2]: 15% (inactive)

CCN(CC)C(=S)SSC(=S)N(CC)CC
inhibition [1]: -13.5% | inhibition [2]: 96% (active)

CC(=O)Nc1cccc(C(=O)Nc2ccc(N3CCCCC3)cc2)c1
inhibition [1]: 7% | inhibition [2]: 83.5% (active)

S=c1[nH]c(-c2ccccc2)cn1/N=C/c1ccc2c(c1)OCCO2
inhibition [1]: 41.5% | inhibition [2]: 94% (inactive)

COc1ccccc1NC1CC(=O)N(c2cccc(Cl)c2)C1=O (stereo not drawn)
inhibition [1]: 10.5% | inhibition [2]: 17.5% (inactive)

COc1cccc(CC(=O)Nc2cccc(OC)c2)c1
inhibition [1]: 2% | inhibition [2]: 8.5% (inactive)

CCOc1ccc(/C=N/N2C(=O)NC(C)(CC)C2=O)c(O)c1 (stereo not drawn)
inhibition [1]: -4.5% | inhibition [2]: 0.5% (inactive)

O=C1N=c2ccccc2=C1c1sc(N2CCCCC2)nc1O
inhibition [1]: 8.5% | inhibition [2]: 91.5% (active)

CC(C)NC(=S)NNc1ncc(C(F)(F)F)cc1Cl
inhibition [1]: 8% | inhibition [2]: 89% (active)

Cc1cc(C(=O)CSc2ccccn2)c(C)n1Cc1cccs1
inhibition [1]: 12% | inhibition [2]: 16% (inactive)

Cc1cc(C)nc(SC2=C(N3CCC(C)CC3)C(=O)N(Cc3ccccc3)C2=O)n1
inhibition [1]: 4.5% | inhibition [2]: 14% (inactive)

CCCn1c(SCCCC(=O)c2cccs2)n[nH]c1=O
inhibition [1]: -0.5% | inhibition [2]: 5.5% (inactive)

O=C(CSc1nc2ccccc2c(=O)n1C1CCCC1)Nc1ccc2c(c1)OCCO2
inhibition [1]: 6% | inhibition [2]: 28% (inactive)

Cc1cc(C(=O)OCC(=O)c2ccc(NC(=O)CC(C)C)cc2)no1
inhibition [1]: 14.5% | inhibition [2]: 13.5% (inactive)

CCOC(=O)C1CCN(C(C)C(=O)Nc2ccc(C(C)C)cc2)CC1 (stereo not drawn)
inhibition [1]: 3% | inhibition [2]: 9.5% (inactive)

Cc1ccc(NNC(=S)NCC2CCCO2)c(C)c1 (stereo not drawn)
inhibition [1]: 6.5% | inhibition [2]: 10% (inactive)

CC1Cc2ccccc2N1CC(=O)NCc1ccc2c(c1)OCO2 (stereo not drawn)
inhibition [1]: -28% | inhibition [2]: 48% (inactive)

CC(Sc1nnnn1-c1ccc(O)cc1)C(=O)c1ccccc1 (stereo not drawn)
inhibition [1]: 2.5% | inhibition [2]: 8.5% (inactive)

O=CN1CCN(C(=S)Nc2ccc(Cl)cc2Cl)CC1
inhibition [1]: 9% | inhibition [2]: -3% (inactive)

FC(F)(F)c1cnc(NNC(=S)NCC2CCCO2)c(Cl)c1 (stereo not drawn)
inhibition [1]: -1% | inhibition [2]: 51.5% (inactive)

Nn1cc(-c2ccccc2)[nH]c1=S
inhibition [1]: 52% | inhibition [2]: 104% (inactive)

CCN(CC)C(=S)SCc1ncc(-c2ccccc2)o1
inhibition [1]: 3.5% | inhibition [2]: 13% (inactive)
